# Results filed as inconclusive are left out. Activity calls are given as the source filed them. The call rests on the fitted dose curve; in most records, active means well fitted inhibition curve with a large enough effect; inconclusive means small, poorly fitted or top-dose-only effect; inactive means no such curve, though single readings can be large or run the other way.
# Tested on: Zika virus NS2B-NS3 protease (linked construct)
# Experiment: Primary screen NINDS Rhodamine qHTS for Zika virus inhibitors (AID 1347160); further: nearly all actives have a fitted effect of over 55% in size
# Details: purified NS2B-NS3 protease, Rhodamine110 substrate fluorescence; series mostly up to 57.1 µM; activity change, negative = inhibition: at the top concentration
# Source text: Avindra Nath, Ph.D., National Institute of Neurological Disorders and Stroke (NINDS), Bethesda, MD
# Radhakrishnan Padmanabhan, Ph.D., Georgetown University (GU), Washington D.C.
# Zika Virus causes congenital defects, including microcephaly and is associated with Guillain-Barre syndrome, eningoencephalitis and myelitis in infected adult. […] Using a target-based approach, we hope to establish a screening paradigm to uncover novel, cell-active NS2B-NS3 protease (Zika Virus) specific inhibitors from NCATS' collection of small molecules using qHTS.
# Four assay panel was created to identify potential Zika Virus inhibitors. Namely, (1) GU unlinked NS2B-NS3 AMC tagged protease qHTS, (2) GU unlinked NS2B-NS3 Rhodamine tagged protease qHTS, (3) NINDS linked NS2B-NS3 AMC tagged protease qHTS, (4) NINDS linked NS2B-NS3 Rhodamine tagged protease qHTS. Active compounds were re-acquired and re-screened to confirm inhibition. Inhibitors were further screened against various confirmatory and counterscreens in dose response format.
# Early Translation Branch (ETB)
# National Center for Advancing Translational Sciences (NCATS), Rockville, MD
# National Institute of Health (NIH), Bethesda, Maryland
# For the linked assay, Nath lab (NINDS) provided the purified linked NS2B-NS3 protease which is consists of hydrophilic domain of NS2B linked to the NS3 protease domain by a flexible (-[…]-) linker. Control compound aprotinin is obtained from Thermo Scientific (#78432; Waltham, Massachusetts). Rhodamine110 substrate ([N-Cbz]-Nle-Lys-Arg-Arg-Rhod110-Arg-Arg-Lys-Nle-[N-Cbz]) was purchased from either Genscript or Bachem.
# 1536-well Protease (Rhodamine110 Substrate) Assay:
# Briefly, 3 microL of enzyme (25 nM final concentration), in assay buffer (10 mM Tris-HCl pH 8.0 with 0.01% Tween 20) were dispensed into a 1,536-well solid-bottom black plate (Greiner Bio One, Monroe, NC). Twenty-three nL of compounds (final concentration range 7.28 nM to 114 microM) or control Aprotinin (final concentration range 3.47 nM to 114 microM) were transferred via Wako Pin-tool (Wako Automation, Richmond, VA). Samples were incubated (room temperature, protected from light) for 15 minutes followed by a 1 microL Rhodamine110 substrate addition (1.5 microM final concentration). Plates were then immediately read on a ViewLux High-throughput CCD imager (PerkinElmer, Waltham, MA) equipped with FITC fluorescence optics (480(20) nm excitation, 540(25) nm emission), then incubated (room temperature, protected from light) for 15 minutes (~15% conversion). The change in fluorescence intensity over the 15-minute reaction period was normalized against no-inhibitor and no-enzyme controls and the resulting percent inhibition data were fitted to a 4-parameter Hill equation. Aprotinin was used as intraplate control.
# On the % scale 0 is the no-effect control and ±100 the full control effect; potency means the concentration at half of the fitted maximal effect.
SMILES,Potency,"activity change, negative = inhibition",outcome
CC1=CC(=O)[C@@]2(C(C)C)C[C@@H]12,3.16 µM (active),–,–
Cc1cc(C)c(-c2csc(NC(=O)c3ccccc3)n2)c(C)c1,–,-7.71% (inactive),–
CC1=CC2=C[C@H](C)C[C@@]23OC(=C(C)C3=O)CC(C)(C)/C=C/C1=O,55.3 µM (active),–,–
C[C@]12CC[C@]3(C1)[C@H](CC2=O)CC(OC(=O)c1ccccc1)[C@H]1[C@@](CO)(C(=O)O)CCC[C@@]13C (stereo not given in full),49.3 µM (active),–,–
O=C(O)CC1OC(=O)c2c(O)cccc21 (stereo not given),–,-19.4% [at 112 µM] (inactive),–
FC(F)(F)c1ccc(CNc2ccc(Cc3c[nH]c4ncccc34)cn2)cc1,–,51.2% (inactive),–
CC(C)COc1ccc(CNC(=O)N(Cc2ccc(F)cc2)C2CCN(C)CC2)cc1,–,99.1% (inactive),–
O=S(=O)(c1cccc2ccccc12)n1ccc2ccc(N3CCN4CCCC4C3)cc21 (stereo not given),–,–,inactive
C[C@@H]1O[C@@H](O[C@@H]2[C@@H](O)[C@H](O[C@@H]3[C@@H](O)[C@@H](O)C(O[C@H]4[C@H](OC(=O)[C@]56CCC(C)(C)C[C@H]5C5=CCC7[C@@]8(C)C[C@H](O)[C@H](O[C@@H]9C[C@H](CO)[C@@H](O)[C@H](O)[C@H]9O)[C@@](C)(CO)C8[C@H](O)C[C@@]7(C)[C@]5(C)CC6)OC[C@H](O)[C@@H]4O)O[C@H]3C)OC[C@H]2O)[C@H](O)[C@H](O)[C@H]1O (stereo not given in full),24.3 µM (active),–,–
COCCNCc1ccc(-c2cc3nccc(Oc4ccc(NC(=S)NC(=O)Cc5ccc(F)cc5)cc4F)c3s2)nc1,–,–,inactive
C[C@H]1C[C@@H]([C@@H]2CC[C@]34O[C@H](CC[C@@]35C[C@H](C)C(=O)O5)CN24)OC1=O,–,10.5% [at 112 µM] (inactive),–
CNc1ccc([N+](=O)[O-])cc1-n1cnc(-c2ccc(C(F)(F)F)cc2)c1,–,–,inactive
Cc1ccc2c(Nc3ccc(Cl)cc3)nccc2c1Nc1ncccc1-c1ncnc2nc[nH]c12,–,0.0856% (inactive),–
CC1(C)[C@H](Br)CC[C@]23C[C@]4(C)C(=O)CC12C[C@H]34,–,-45.6% [at 112 µM] (inactive),–
CCOc1ccc(-c2nc(-c3cccc4c3CCC4NCCO)no2)cc1OCC (stereo not given),–,2.9% (inactive),–
CC1CCC2C(=CCC(O)C2(C)C)C1(C)Cc1c(O)cc(CO)c(C=O)c1O (stereo not given),–,–,inactive [at 33.1 µM]
C[C@@H](CCC[C@]1(C)C(=O)C=C[C@]23C[C@H]4C[C@H](O[C@@]4(C)C2)C31)C(=O)N[C@@H](CO)C(=O)O (stereo not given in full),–,-12.4% [at 112 µM] (inactive),–
CC[C@H](CO)Nc1nc(Nc2cccc(-c3ccccn3)c2)c2ncn(C(C)C)c2n1,–,–,inactive
CO[C@@H]1[C@@H](O[C@H]2O[C@@H](C)[C@H](O[C@@H]3C[C@](C)(O)[C@H](O)[C@@H](C)O3)[C@@H](N(C)C)[C@@H]2O)[C@@H](CC=O)C[C@@H](C)[C@@H](O[C@H]2CC[C@H](N(C)C)[C@H](C)O2)/C=C/C=C/C[C@@H](C)OC(=O)C[C@H]1O,–,–,inactive
CNc1ccc(Cl)cc1C(=O)OC[C@]1(C)[C@H]2CC[C@]3(C)[C@@H](C[C@@H](OC)[C@H](C)[C@H]3C3=C(O)C(=O)OC3O)[C@]2(C)CC[C@H]1O (stereo not given in full),6.21 µM (active),–,–

SMILES,Potency,"activity change, negative = inhibition",outcome
C=C1CC[C@@H]2[C@](C)(CO)[C@H](O)CC[C@@]2(C)[C@@H]1C/C=C1/C(=O)OC[C@@H]1O,–,18% [at 33.1 µM] (inactive),–
CC(=O)N[C@@H](CC(=O)O)C(=O)N[C@@H](CCC(=O)O)C(=O)N[C@H](C(=O)N[C@@H](CC(=O)O)C(=O)Nc1ccc2c(C)cc(=O)oc2c1)C(C)C,–,-1.92% (inactive),–
CC1=CC[C@@]2(C[C@@H]1O)[C@@H](C(=O)O)CC[C@H]2C(C)C,–,-12.2% [at 112 µM] (inactive),–
CCCCCC[C@H](CCCCC[C@@H](O)C(N)=O)OC(=O)[C@@H]1CC=CN1C(=O)c1ccccc1O,62.1 µM (active),–,–
O=C(Nc1ccc(F)cc1)N1CCc2ccccc2C1c1ccc(C(F)(F)F)cc1 (stereo not given),–,-28.8% (inactive),–
CO[C@@H]1[C@H](O)[C@@H](C)O[C@@H](OC[C@@H]2C(C)OC(=O)/C=C/[C@H](C)C(O[C@@H]3O[C@H](C)CC4(OC(=O)O[C@@H]4C)C3O)[C@@H](C)CC(C)C(=O)CC[C@H]3OC23)[C@@H]1OC (stereo not given in full),49.3 µM (active),–,–
Cc1cc2nc(NCCCO)n(CC(=O)c3cc(C(C)(C)C)c(O)c(C(C)(C)C)c3)c2cc1C,–,64.6% (inactive),–
CNCc1ccc(C)c(NC(=O)c2ccc(Nc3nc(-c4ccccc4)c4ccccc4n3)cc2)c1,–,245% (inactive),–
N#Cc1cccc(C#N)c1-c1nc2c3ccccc3c3cc(Cl)ccc3c2[nH]1,–,-6.01% (inactive),–
COc1cccc(CNC(=O)Nc2nc(-c3ccncc3)cs2)c1,–,10.5% (inactive),–
CCCCn1ccc(N2CCC(c3ccccc3)CC2)c(Cl)c1=O,–,-13.8% (inactive),–
CC(C)N(CCCNC(=O)Nc1ccc(C(C)(C)C)cc1)C[C@H]1O[C@@H](n2cc(Br)c3c(N)ncnc32)[C@H](O)[C@@H]1O,–,4.01% (inactive),–
CC[C@]1(O)C[C@H]2CN(CCC3C(=Nc4ccccc43)[C@@](C(=O)OC)(c3cc4c(cc3OC)N(C)[C@H]3[C@@](O)(C(N)=O)[C@H](O)[C@]5(CC)C=CCN6CC[C@]43[C@@H]65)C2)C1 (stereo not given in full),–,48.9% (inactive),–
CC(=O)[C@@H]1[C@@H](O)C[C@H]2[C@]3(C)CC[C@H]4C(C)(C)CCC[C@]4(CO)[C@H]3C[C@H]3OC(=O)[C@@H]1[C@@]32C,55.3 µM (active),–,–
Nc1ncnc2c1ncn2[C@@H]1O[C@H](CO)C[C@H]1O,–,-0.204% (inactive),–
O=Cc1ccc2n1C[C@@]1(C[C@H](O)[C@H](O)CO1)OC2,–,9.89% [at 112 µM] (inactive),–
COc1ccc([C@@H]2c3cc(OC)c(OC)cc3C(=O)[C@H](C)C2C)cc1OC (stereo not given in full),–,-28% [at 33.1 µM] (inactive),–
O=C(NCc1ccc(Oc2ccccc2)cc1)c1nc(-c2cc(Br)c(O)c(Br)c2)no1,2.51 µM (active),–,–
C[C@@H]1CCNC(=O)c2cc3ccc(C(=O)Nc4nc5ccccc5n4CCCN(C)C)cc3n21,–,27.5% (inactive),–
C/C=C/c1cc(OC)c2c(c1)[C@@H](C)[C@H](c1ccc(O)c(OC)c1)O2,55.3 µM (active),–,–

# From PubChem BioAssay (NCATS)
